The source of these data is PubChem BioAssay (Tox21).

A short description of assay [1]: cAMP Responsive Elements (CRE) small molecule antagonists, cell-based qHTS assay: qHTS cell viability counter screen (AID 2060913). Further: nearly all actives have a fitted effect of over 40% in size. The essentials: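 Cytotoxicity counter screen multiplexed with the CRE-bla antagonist read: HEK293T cells in DMEM with dialyzed FBS and 25 mM HEPES were treated 3 hrs under 0.25 uM final NKH477, then viability measured by CellTiter-Glo luminescence.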
Background: In qHTS, concentration-response curves come from the screen itself.

Assay [2] can be described thus: cAMP Responsive Elements (CRE) small molecule agonists, cell-based qHTS assay: qHTS cell viability counter screen (AID 2060914). Further: nearly all actives have a fitted effect of over 50% in size. The essentials: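 Cytotoxicity counter screen multiplexed with the CRE-bla reporter assay in HEK 293T cells: 3 h compound exposure at 37 °C, followed by CellTiter-Glo luminescence measured in the same wells.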

Structures are written as SMILES. Records with an inconclusive call do not appear. Entries that show only a call come without a potency. Calls of active or inactive are those of the source. The call rests on the fitted dose curve; in most records, active means well fitted cell-killing curve with a large enough effect in the repeat runs; inconclusive means weak or mixed curves, or effect the other way; inactive means flat fitted curve, though single readings scatter.

As for `Cc1ccc(C)o1`, the Potency result in assay [1] and in assay [2] was “inactive” in each case.
`CCCCN1C[C@H](O)[C@@H](O)[C@H](O)[C@H]1CO`: the Potency entry in assay [1] and in assay [2] was “inactive” in each case.
Take `Clc1cccc(Cl)c1NC1=NCCN1`: the Potency result in assay [1] and in assay [2] was “inactive” in each case.
On to `COCc1ccc(COC)cc1`, for which the Potency entry in assay [1] and in assay [2] was “inactive” each time.
Take `O=C(O)CCCc1c[nH]c2ccccc12`: the Potency entry in assay [1] and in assay [2] was “inactive” in each case.
For the molecule `Cc1ccc(C)cc1`, the Potency entry in assay [1] and in assay [2] was “inactive” each time.
As to `CCCCC(CC)COC(=O)/C=C\C(=O)OCC(CC)CCCC` (stereo not drawn), the Potency result in assay [1] and in assay [2] was “inactive” each time.
Turning to `CC(=O)OC/C=C(\C)CC/C=C(\C)CCC=C(C)C`, the Potency result in assay [1] and in assay [2] was “inactive” in each case.
Turning to `CCN(CC)C(=O)N1CCN(C)CC1`, the Potency entry in assay [1] and in assay [2] was “inactive” throughout.
